Only some compounds are listed: those with a hit (about 12% of all), similar ones and a draw of the others.
Ins promoter up = insulin promoter activators in MIN6 cells, imaging, high-content screening, mouse beta cells; MIN6 insulin promoter-GFP reporter; stronger effect = higher value; z-score at 5 µM; 190,000 compounds, 0.3% hits; AID 1625, 2009;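 active = z-score above 3 at 5 µM with at least 500 cells counted in the well; inconclusive = wells under 500 cells, flagged as cytotoxic or low count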
Lmaj promast = Leishmania major promastigote growth inhibition, primary screen; Leishmania major promastigotes, resazurin fluorescence viability; inhibition, % at 10 µM; 200,000 compounds, 9% hits; AID 1063, 2008; in the data active = inhibition above about 50%;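 also: promastigotes grown with compound for 44 hours at 28 °C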
Insulin prom inh = inhibitors of insulin promoter-driven GFP, primary screen, imaging, TRM-6 cells (human fetal islet line), eGFP reporter, cell count; reporter expression induced with tamoxifen; 130,000 compounds, 0.9% hits; inhibition, % at 2 µM;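 active = inhibition above the mean plus 3 SD, with well images judged a real hit on visual review, cut at about 60% in these data, passing the limit was not always enough; inconclusive = inhibition over the cutoff but images rejected on review; inactive = inhibition not above the cutoff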
WT yeast gro inh = growth inhibition of WT strain, primary screen, mitochondrial fusion inhibitor project, WT and mutant strains, chemical genetic; mitochondrial fusion phenotypic screen; inhibition, % at 10 µM; 190,000 compounds, 2.1% hits; in the data active = inhibition above about 58%; tested in S. cerevisiae
KCC2 mod = KCC2 cotransporter modulators, thallium flux, primary screen, cell-based, HEK293 KCC2, FluoZin-2 fluorescence, MLSMR; Solute carrier family 12 member 5 (Homo sapiens), Q9H2X9; 190,000 compounds, 2.2% hits; B-score of Tl+ flux slope (higher = more flux/activation; lower = inhibition) at 10 µM; AID 1456, 2008; KCC2 cells, thallium flux FluoZin-2 fluorescence;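 active = thallium flux slope and its plate-corrected score both differing from the plate sample mean at a set confidence after two filtering rounds, in either direction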;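 also: slope of fluorescence scaled to starting intensity during 10 to 20 s after thallium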
ROMK primary = ROMK potassium channel modulators, primary screen, cell-based, thallium flux, MLSMR library; Tet-inducible ROMK, thallium flux fluorescence; actives lie on both sides; ATP-sensitive inward rectifier potassium channel 1 (Homo sapiens), P48048; AID 1918, 2009; 130,000 compounds, 2% hits; B-score at 10 µM;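 active = signal ratio slope over the read window, or its plate-corrected B-score, at least 3 SD from the plate mean, either direction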;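 also: B-score of the F/F0 ratio slope over 7 to 12 s after thallium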
L major 1uM = Leishmania major promastigote growth inhibition, confirmation, 1 µM repeat of primary hits; shares compounds with Lmaj promast; L. major promastigote growth, resazurin fluorescence, 48 h; inhibition, % at 1 µM; 1,100 compounds, 13% hits;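 active = inhibition above about 50% in both repeat tests, limit read from the data; inconclusive = one repeat under the set limit, the other over it; inactive = both repeats under the set limit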
Starred values were filed as active, the others as inactive; ? = inconclusive; . = not tested or not shown.

SMILES	Ins promoter up	Lmaj promast	Insulin prom inh	WT yeast gro inh	KCC2 mod	ROMK primary	L major 1uM
CCOC(=O)c1nc2cc3n(c(C)c-2c1C)C(C)C(CC)=C3C (stereo not given)	.	99*	-219	.	0.45	-0.072	29
C=CCN1C2CCCC1CC(NC(=O)Nc1cccc(C(C)=O)c1)C2 (stereo not given)	0.3	-2	.	-11	-0.67	-1.7	.
O=C(CSc1nc2cc([N+](=O)[O-])ccc2n1-c1ccc(F)cc1)NC1CCS(=O)(=O)C1 (stereo not given)	-0.65	12	13	-1	1	-0.0035	.
N=C(N)c1ccc(OCCCCCOc2ccc(C(=N)N)cc2)cc1	.	100*	32	76*	0.17	.	100*
COC(=O)CNc1nc(-c2ccccc2F)nc2ccccc12	-0.78	59*	59	72	-0.52	0.39	56*
N#CC(C(=O)NCCc1ccccc1)c1nc2ccccc2nc1N1CCCCC1 (stereo not given)	-0.23	15	.	7	.	-1.7	.
CC(C)N=C(NS(=O)(=O)c1ccccc1)C(Cl)(Cl)Cl	.	85*	-22	47	-0.13	.	?
CN(c1cccc(NC(=O)Nc2cccc(Cl)c2)c1)S(C)(=O)=O	.	7	-227	2	-0.6	.	.
Cc1nc2ncnn2c(C)c1CCC(=O)NC(C)c1ccc2c(c1)OCCO2 (stereo not given)	.	-4	-23	-3	-0.57	.	.
CN(C)c1ccc(N2CN=C3SCC(=O)N3C2)cc1	1.1	62*	-56	12	-1.2	.	5
Cc1cccc(C(=O)N2c3ccccc3C(=O)OC2c2ccc3c(c2)OCO3)c1 (stereo not given)	0.64	5	.	20	-0.71	0.74	.
CC(=O)Nc1ccc(S(=O)(=O)Oc2cccc(/C=C3\SC(N)=NC3=O)c2)cc1	0.06	8	-7	0	0.56	.	.
Cn1c(-c2ccc(C=O)s2)nc2c3ccccc3c3ccccc3c21	0.91	68*	-38	16	.	0.84	-17
CC(OC(=O)CCc1nc2ccccc2c(=O)[nH]1)C(=O)c1ccc(C(C)(C)C)cc1 (stereo not given)	0.19	54*	-19	20	0.048	-0.4	-1
CCOC(=O)C1CCCN(c2nc(C)nc3c2oc2ccccc23)C1 (stereo not given)	?	9	.	23	.	-1.6	.
Cc1ccc(Oc2nn[nH]n2)cc1	.	-8	-47	18	0.099	.	.
O=C1NCN(c2ccccc2)C12CCN(c1nnnn1-c1ccccc1)CC2	-0.22	81*	-39	-5	-3.3	0.14	-17
S=C(NCCc1ccccc1)Nc1ccccc1N1CCOCC1	0.11	43	.	-6	0.081	-0.8	.
Cc1ccc(Oc2ccc(-c3nc(N)nc(N)n3)cc2)cc1C	1.1	99*	17	42	0.05	-0.016	-15
Cc1cc(N2CCCC2)n2nc(C)nc2n1	0.02	-5	37	9	0.48	-0.9	.
Cc1nc2ccc(C(C(F)(F)F)(C(F)(F)F)C(F)(F)F)cc2[nH]1	-0.29	100*	-22	84	-0.59	-0.19	22
Cc1noc(C)c1COC(=O)[C@@H](NC(=O)c1ccccc1)C(C)C	-0.08	-7	-42	-4	-0.12	0.95	.
COc1ccc(-n2cc(-c3ccc(OC(F)F)cc3)[n+]3c2CCCCC3)cc1	?	99*	44	23	1.1	-1	-12
CC(C)C(=O)N1CCN(c2nc(-c3ccc(Cl)cc3)cs2)CC1	0.56	-4	-7	27	-2.8	-0.46	.
CC(NC(=O)COC(=O)/C=C/c1cccc(C(F)(F)F)c1)c1ccccc1 (stereo not given)	-0.35	-4	0	-1	-0.44	-0.14	.
SMILES	Ins promoter up	Lmaj promast	Insulin prom inh	WT yeast gro inh	KCC2 mod	ROMK primary	L major 1uM
CCc1cc2cc(C)cc(C)c2nc1SCC(=O)NNC(=O)c1ccco1	0.76	-3	.	-3	1.9	-0.84	.
Oc1ccc(Cl)cc1C1=NCCNC(C(F)(F)C(F)F)=C1	.	76*	10	4	1.3	-0.2	-18
CC1=CCC2C(=O)N(c3cccc(C(=O)N(C)C4CCCCC4)c3)C(=O)C2C1 (stereo not given)	0.12	-5	.	-3	0.0084	0.5	.
CCCCCCCCC/C(=N\O)c1ccccn1	-0.59	87*	37	74*	0.64	.	5
CCC(=O)c1ccc(OC(=O)c2cnccn2)cc1	0.21	-5	?	4	0.92	1.7	.
Nc1ccc(Nc2ccccc2N)cc1	0.33	99*	.	36	0.13	.	0
Cc1ccc(NC(=O)c2cccc3c2-c2ccccc2C3=O)cc1C	0.03	2	-31	-6	0.57	0.64	.
O=[N+]([O-])c1cccc(-c2c[n+]3c(n2-c2ccccc2)SCC3)c1	-0.32	18	-33	8	0.58	0.93	.
COc1ccc(NC(=O)COc2ccc(CNCCCN3CCOCC3)cc2OC)cc1	-0.03	-2	-12	-20	-0.1	-0.25	.
Nc1cccc2nc3ccccc3cc12	-4.2	101*	.	40	-0.29	-0.081	79*
C=CCc1ccc(OCCCCCN2CCOCC2)c(OC)c1	-0.24	100*	.	20	.	.	58*
Cc1cc(C)cc(OCC(=O)Nc2ccc3c(c2)OCO3)c1	.	62*	.	9	-0.005	0.16	17
Cc1cc(C)cc(C(=O)N(NC(=O)Nc2ccc(Cl)cc2)C(C)(C)C)c1	-0.43	98*	.	7	0.74	.	-11
Cc1nc2ccccn2c(=O)c1CCN1CCC(C(=O)c2ccc(F)cc2)CC1	.	97*	4	-7	1.4	-2.7	7
CCOc1ccc(C(CCc2ccccc2)NC(=O)c2ccccc2)cc1OCC (stereo not given)	.	-3	-17	3	-1.1	-0.062	.
N#C/C(=C\Nc1ccccc1O)c1nc2ccccc2o1	0.58	79*	-31	63*	0.026	-0.21	-78
O=C(C1CCC(Cn2c(=S)[nH]c3ccccc3c2=O)CC1)N1CCOCC1 (stereo not given)	0.96	-1	.	-12	-0.036	-0.29	.
CCCCS(=O)(=O)/C=C\C=C/S(=O)(=O)CCCC	-0.4	101*	.	88*	-1.6	.	94*
CCOc1ccccc1-n1c(SCC(=O)Nc2ccc(CC)cc2)nc2n[nH]c(C)c2c1=N	-0.33	4	29	-12	-0.28	.	.
CCOC(=O)CCCNC(=O)COC(=O)c1cc2ccccc2cc1O	-0.75	-3	22	7	-1.2	.	.
O=C(CN1CCC(n2nnc3cc(C(F)(F)F)ccc32)CC1)NCc1cccs1	-2.3	79*	0	10	-1.5	-1.4	-3
COC(=O)[C@@H]1CC[C@H](C)[C@@H](c2ccc(C)cc2)N1C(=O)c1ccc(/C=N/OCC[C@@H]2C=C[C@H](OC(C)=O)[C@@H](COC(C)=O)O2)cc1	-0.23	96*	0	3	-0.43	-0.37	-17
O=C(COc1ccccc1F)NC1CCN(Cc2ccccc2)CC1	.	91*	.	27	0.12	0.062	72*
